{
  "source": "the supplement of paper PMC8728848",
  "binders": {"B1": {"name": "Erv41-EDTA (Saccharomyces cerevisiae), Q04651 (protein)", "chain": "MKFLVNVALVFMVVYISYIYAAAPEHHHHHHDYDIPTTENLYFQGAMGYIDQQYVVDSQVRDTVQINMDIYVNTKCDWLQINVRDQTMDRKLVLEELQLEEMPFFIPYDTKVNDINEIITPELDEILGEAIPAEFREKLDTRSFFDESDPNKAHLPEFNGCHVFGSIPVNRVSGELQITAKSLGYVASRKAPLEELKFNHVINEFSFGDFYPYIDNPLDNTAQFNQDEPLTTYVYYTSVVPTLFKKLGAEVDTNQYSVNDYRYLYKDVAAKGDKMPGIFFKYNFEPLSIVVSDVRL"}},
  "test_in_all_cases": "glycan array binding signal (z-score within array); higher = stronger binding",
  "conditions_in_all_cases": "glycan notation: IUPAC condensed, linker removed",
  "key": {"[1]": {"target": "Fuc(a1-2)Gal(b1-3)GlcNAc(b1-2)Man(a1-3)[Fuc(a1-2)Gal(b1-3)GlcNAc(b1-2)Man(a1-6)]Man(b1-4)GlcNAc(b1-4)GlcNAc", "in_short": "(§1)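 Columns mapping to the same glycan were averaged after glycan names were converted to IUPAC-condensed notation. The data come from 3228 arrays in the Consortium for Functional Glycomics database, limited to those with an available protein sequence. Binding is reported as a within-array Z-score averaged across arrays of one protein sequence and across linkers.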"}, "[2]": {"target": "Fuc(a1-2)Gal(b1-3)GlcNAc(b1-3)[Fuc(a1-2)Gal(b1-3)GlcNAc(b1-6)]GalNAc", "in_short": "as §1"}, "[3]": {"target": "Fuc(a1-2)Gal(b1-4)GlcNAc(b1-3)Gal(b1-4)GlcNAc", "in_short": "as §1"}, "[4]": {"target": "Fuc(a1-2)Gal(b1-4)GlcNAc6S", "in_short": "as §1"}, "[5]": {"target": "Fuc(a1-2)Gal3S(b1-4)GlcNAc", "in_short": "as §1"}, "[6]": {"target": "Fuc(a1-2)[Gal(a1-3)]Gal(b1-3)GalNAc(b1-3)Gal(a1-4)Gal(b1-4)Glc", "in_short": "as §1"}, "[7]": {"target": "Fuc(a1-2)[Gal(a1-3)]Gal(b1-3)GlcNAc(b1-2)Man(a1-3)[Fuc(a1-2)[Gal(a1-3)]Gal(b1-3)GlcNAc(b1-2)Man(a1-6)]Man(b1-4)GlcNAc(b1-4)[Fuc(a1-6)]GlcNAc", "in_short": "as §1"}, "[8]": {"target": "Fuc(a1-2)[GalNAc(a1-3)]Gal(b1-4)GlcNAc(b1-3)Gal(b1-4)GlcNAc(b1-3)Gal(b1-4)GlcNAc", "in_short": "as §1"}, "[9]": {"target": "Fuc(a1-3)[Gal3S(b1-4)]Glc", "in_short": "as §1"}, "[10]": {"target": "Gal(a1-3)Gal(b1-3)[Fuc(a1-4)]GlcNAc(b1-2)Man(a1-3)[Gal(a1-3)Gal(b1-3)[Fuc(a1-4)]GlcNAc(b1-2)Man(a1-6)]Man(b1-4)GlcNAc(b1-4)GlcNAc", "in_short": "as §1"}, "[11]": {"target": "Gal(a1-3)Gal(b1-4)[Fuc(a1-3)]GlcNAc", "in_short": "as §1"}, "[12]": {"target": "Gal(a1-3)Gal(b1-4)[Fuc(a1-3)]GlcNAc(b1-2)Man(a1-3)[Gal(a1-3)Gal(b1-4)[Fuc(a1-3)]GlcNAc(b1-2)Man(a1-6)]Man(b1-4)GlcNAc(b1-4)GlcNAc", "in_short": "as §1"}, "[13]": {"target": "Gal(b1-3)GalNAc(b1-3)Gal(a1-4)Gal(b1-4)Glc", "in_short": "as §1"}, "[14]": {"target": "Gal(b1-3)GlcNAc(b1-3)Gal(b1-4)GlcNAc(b1-3)Gal(b1-4)GlcNAc(b1-2)[Gal(b1-3)GlcNAc(b1-3)Gal(b1-4)GlcNAc(b1-3)Gal(b1-4)GlcNAc(b1-6)]Man(a1-6)[Gal(b1-3)GlcNAc(b1-3)Gal(b1-4)GlcNAc(b1-3)Gal(b1-4)GlcNAc(b1-2)Man(a1-3)]Man(b1-4)GlcNAc(b1-4)[Fuc(a1-6)]GlcNAc", "in_short": "as §1"}, "[15]": {"target": "Gal(b1-4)GlcNAc(b1-2)Man(a1-6)Man(b1-4)GlcNAc(b1-4)GlcNAc", "in_short": "as §1"}, "[16]": {"target": "Gal(b1-4)GlcNAc(b1-3)Gal(b1-4)GlcNAc(b1-3)Gal(b1-4)GlcNAc(b1-2)Man(a1-3)[Gal(b1-4)GlcNAc(b1-3)Gal(b1-4)GlcNAc(b1-3)Gal(b1-4)GlcNAc(b1-2)Man(a1-6)]Man(b1-4)GlcNAc(b1-4)[Fuc(a1-6)]GlcNAc", "in_short": "as §1"}, "[17]": {"target": "Gal(b1-4)GlcNAc(b1-3)Gal(b1-4)GlcNAc(b1-3)Gal(b1-4)GlcNAc(b1-2)[Gal(b1-4)GlcNAc(b1-3)Gal(b1-4)GlcNAc(b1-3)Gal(b1-4)GlcNAc(b1-6)]Man(a1-6)[Gal(b1-4)GlcNAc(b1-3)Gal(b1-4)GlcNAc(b1-3)Gal(b1-4)GlcNAc(b1-2)Man(a1-3)]Man(b1-4)GlcNAc(b1-4)[Fuc(a1-6)]GlcNAc", "in_short": "as §1"}, "[18]": {"target": "Gal(b1-4)GlcNAc(b1-3)Gal(b1-4)GlcNAc(b1-3)Gal(b1-4)GlcNAc(b1-3)Gal(b1-4)GlcNAc(b1-2)Man(a1-3)[Gal(b1-4)GlcNAc(b1-3)Gal(b1-4)GlcNAc(b1-3)Gal(b1-4)GlcNAc(b1-3)Gal(b1-4)GlcNAc(b1-2)Man(a1-6)]Man(b1-4)GlcNAc(b1-4)[Fuc(a1-6)]GlcNAc", "in_short": "as §1"}, "[19]": {"target": "Gal(b1-4)GlcNAc(b1-3)Gal(b1-4)GlcNAc(b1-3)Gal(b1-4)GlcNAc(b1-3)Gal(b1-4)GlcNAc(b1-2)[Gal(b1-4)GlcNAc(b1-3)Gal(b1-4)GlcNAc(b1-3)Gal(b1-4)GlcNAc(b1-3)Gal(b1-4)GlcNAc(b1-6)]Man(a1-6)[Gal(b1-4)GlcNAc(b1-3)Gal(b1-4)GlcNAc(b1-3)Gal(b1-4)GlcNAc(b1-3)Gal(b1-4)GlcNAc(b1-2)Man(a1-3)]Man(b1-4)GlcNAc(b1-4)[Fuc(a1-6)]GlcNAc", "in_short": "as §1"}, "[20]": {"target": "Gal(b1-4)GlcNAc(b1-3)Gal(b1-4)GlcNAc(b1-3)Gal(b1-4)GlcNAc(b1-3)Gal(b1-4)GlcNAc(b1-3)Gal(b1-4)GlcNAc(b1-2)Man(a1-3)[Gal(b1-4)GlcNAc(b1-3)Gal(b1-4)GlcNAc(b1-3)Gal(b1-4)GlcNAc(b1-3)Gal(b1-4)GlcNAc(b1-3)Gal(b1-4)GlcNAc(b1-2)Man(a1-6)]Man(b1-4)GlcNAc(b1-4)[Fuc(a1-6)]GlcNAc", "in_short": "as §1"}, "[21]": {"target": "Gal(b1-4)GlcNAc(b1-3)Gal(b1-4)GlcNAc(b1-3)[Gal(b1-4)GlcNAc(b1-3)Gal(b1-4)GlcNAc(b1-6)]GalNAc", "in_short": "as §1"}, "[22]": {"target": "Gal(b1-4)GlcNAc(b1-6)GalNAc", "in_short": "as §1"}, "[23]": {"target": "Gal3S(b1-3)GalNAc", "in_short": "as §1"}, "[24]": {"target": "Gal6S(b1-4)GlcNAc6S", "in_short": "as §1"}, "[25]": {"target": "GalNAc(b1-4)GlcNAc(b1-3)GalNAc(b1-4)GlcNAc", "in_short": "as §1"}, "[26]": {"target": "GlcA(b1-3)GlcNAc", "in_short": "as §1"}, "[27]": {"target": "GlcNAc(a1-3)Gal(b1-4)GlcNAc", "in_short": "as §1"}, "[28]": {"target": "GlcNAc(b1-2)Man(a1-3)[GlcNAc(b1-4)][GlcNAc(b1-2)Man(a1-6)]Man(b1-4)GlcNAc(b1-4)[Fuc(a1-6)]GlcNAc", "in_short": "as §1"}, "[29]": {"target": "GlcNAc(b1-2)[GlcNAc(b1-6)]Man(a1-6)[GlcNAc(b1-2)Man(a1-3)]Man(b1-4)GlcNAc(b1-4)[Fuc(a1-6)]GlcNAc", "in_short": "as §1"}, "[30]": {"target": "GlcNAc(b1-3)Gal(b1-4)GlcNAc(b1-3)Gal(b1-4)GlcNAc(b1-2)[GlcNAc(b1-3)Gal(b1-4)GlcNAc(b1-3)Gal(b1-4)GlcNAc(b1-6)]Man(a1-6)[GlcNAc(b1-3)Gal(b1-4)GlcNAc(b1-3)Gal(b1-4)GlcNAc(b1-2)Man(a1-3)]Man(b1-4)GlcNAc(b1-4)[Fuc(a1-6)]GlcNAc", "in_short": "as §1"}},
  "note": "The entries come from a sample that favours the strongest signals as a whole.",
  "data": [
    {"binder": "B1", "values": [
      {"measurement": "glycan array binding signal (z-score)", "setting": "[1]", "result": 0.618},
      {"measurement": "glycan array binding signal (z-score)", "setting": "[2]", "result": 2.18},
      {"measurement": "glycan array binding signal (z-score)", "setting": "[3]", "result": -0.317},
      {"measurement": "glycan array binding signal (z-score)", "setting": "[4]", "result": 0.642},
      {"measurement": "glycan array binding signal (z-score)", "setting": "[5]", "result": -0.093},
      {"measurement": "glycan array binding signal (z-score)", "setting": "[6]", "result": -0.396},
      {"measurement": "glycan array binding signal (z-score)", "setting": "[7]", "result": 0.605},
      {"measurement": "glycan array binding signal (z-score)", "setting": "[8]", "result": 0.784},
      {"measurement": "glycan array binding signal (z-score)", "setting": "[9]", "result": -0.042},
      {"measurement": "glycan array binding signal (z-score)", "setting": "[10]", "result": -0.414},
      {"measurement": "glycan array binding signal (z-score)", "setting": "[11]", "result": -0.74},
      {"measurement": "glycan array binding signal (z-score)", "setting": "[12]", "result": 2.1},
      {"measurement": "glycan array binding signal (z-score)", "setting": "[13]", "result": 1.08},
      {"measurement": "glycan array binding signal (z-score)", "setting": "[14]", "result": 1.31},
      {"measurement": "glycan array binding signal (z-score)", "setting": "[15]", "result": -0.604},
      {"measurement": "glycan array binding signal (z-score)", "setting": "[16]", "result": 1.64},
      {"measurement": "glycan array binding signal (z-score)", "setting": "[17]", "result": 2.65},
      {"measurement": "glycan array binding signal (z-score)", "setting": "[18]", "result": 2.2},
      {"measurement": "glycan array binding signal (z-score)", "setting": "[19]", "result": 2.63},
      {"measurement": "glycan array binding signal (z-score)", "setting": "[20]", "result": 3.41},
      {"measurement": "glycan array binding signal (z-score)", "setting": "[21]", "result": 1.32},
      {"measurement": "glycan array binding signal (z-score)", "setting": "[22]", "result": 1.98},
      {"measurement": "glycan array binding signal (z-score)", "setting": "[23]", "result": 0.809},
      {"measurement": "glycan array binding signal (z-score)", "setting": "[24]", "result": -0.128},
      {"measurement": "glycan array binding signal (z-score)", "setting": "[25]", "result": -0.339},
      {"measurement": "glycan array binding signal (z-score)", "setting": "[26]", "result": -0.217},
      {"measurement": "glycan array binding signal (z-score)", "setting": "[27]", "result": -0.577},
      {"measurement": "glycan array binding signal (z-score)", "setting": "[28]", "result": 0.162},
      {"measurement": "glycan array binding signal (z-score)", "setting": "[29]", "result": 2.54},
      {"measurement": "glycan array binding signal (z-score)", "setting": "[30]", "result": 1.25}
    ]}
  ]
}
